# High-throughput results as filed in PubChem.
# Many of the other results were omitted from the sample, so hits are more common in it than they were.
# RMI-FANCM inh: disruptors of RMI1/RMI2 association with MM2 peptide – biochemical, fluorescence polarization, human, primary screen | RMI core complex (RMI1/RMI2) binding to FANCM MM2 peptide, human | RMI core complex with F-MM2 peptide; active compounds read low | FP signal (polarization) at 33 µM | 70,000 tested, 0.58% active | AID 1159607, 2016; in the data active = FP signal below about 40
# * = called active by the depositor; ! = not confirmed by another sample.
SMILES,RMI-FANCM inh
Cc1cc(O)c2c(c1)C(=O)c1cccc(O)c1C2=O,50
O=C1NC(=S)/C(=C/c2ccc(-c3ccccc3[N+](=O)[O-])o2)S1,9*
Cc1cc(C)c(S(=O)(=O)Cc2nc(-c3ccccc3Cl)no2)cc1C,103
O=C(COc1ccccc1)NCCOc1ccccc1,62
CC(C)(C)c1cc(N2CCN(C3CCCC3)CC2)n2ncc(-c3ccccc3)c2n1,60
NC(=O)c1ccccc1NC(=O)Cc1csc(Nc2cccc(C(F)(F)F)c2)n1,66
C[C@]12CC[C@@H](O)CC1CCC1C2CC[C@](C)(C(=O)O)C1/C=C1/Nc2ccccc2C1=O (stereo partly drawn),38
CC(C(=O)c1ccc(-c2ccccc2F)cc1)N1CCN(c2ccc(C#N)cc2)CC1 (stereo not drawn),25*!
CCC(=O)O[C@H]1[C@H](O[C@@H]2[C@@H](C)[C@H](O[C@H]3C[C@@](C)(OC)[C@@H](O)[C@H](C)O3)[C@@H](C)C(=O)O[C@H](CC)[C@@](C)(O)[C@H](O)[C@@H](C)C(=O)[C@H](C)C[C@@]2(C)O)O[C@H](C)C[C@@H]1N(C)C,62
CCc1ccccc1NC(=O)N1CCN(c2ccc3nncn3n2)CC1,69
O=C1c2cccc3c([N+](=O)[O-])ccc(c23)C(=O)N1Cc1cccnc1,-13
COc1cc(CSc2nc(CC(=O)Nc3nccs3)cs2)cc(OC)c1,58
CS(=O)(=O)c1ncc(Br)c(C(=O)O)n1,55
CCOC(=O)CCC(=O)Nc1c(C(=O)Nc2ccc3c(c2)OCO3)oc2ccccc12,57
Cc1ccc(C(=O)Nc2nc3c(F)cccc3s2)cc1C,70
O=S(=O)(Nc1cc(Br)c(O)c2ccccc12)c1ccc2ccccc2c1,29*
Cc1cc(C)nc(SCc2cc(=O)c(OC(=O)c3ccc4c(c3)OCO4)co2)n1,57
N#C/C(=C\C=C\c1ccc([N+](=O)[O-])cc1)c1nc(-c2ccc(Cl)cc2)cs1,30
O=C(CCc1ccccc1)N/N=C\c1ccccc1,56
O=C(O)c1cccc(Cl)c1C(=O)O,58
CCOc1cc(C(=O)Nc2nc3ccc(C(=O)OC)cc3s2)cc(OCC)c1OCC,64
CC(C)c1ccc(/C=N\NC(=O)COc2ccc(Br)cc2)cc1,61
Cc1cc(NC(=O)CN2CC3CC(C2)c2cccc(=O)n2C3)nc2c1c(=O)oc1ccccc12 (stereo not drawn),31*!
CCc1nn(C)c2c(=O)c(=O)c2n(C)[nH]1,32*
O=C(NNC(=S)Nc1cccc(C(F)(F)F)c1)c1sc2ccccc2c1Cl,51
SMILES,RMI-FANCM inh
CCOc1ccccc1N1C(=O)/C(=C/C=C/c2ccco2)SC1=S,14*
O=C1/C(=C/c2ccc(Cl)cc2)Oc2cc(O)ccc21,-17
CCOc1ccccc1NC(=O)NCC(c1ccsc1)N1CCN(C)CC1 (stereo not drawn),64
O=C(Cn1ccn(-c2ccc3c(c2)OCCO3)c(=O)c1=O)c1ccc(F)cc1,53
CC(C)c1cc(NS(=O)(=O)c2ccccc2)c(O)c(C(C)C)c1,60
CSc1ccccc1NC(=O)c1cc2nc(C)ccc2o1,58
Cc1cccc(Nc2ccccc2C(=O)O)c1C,25*!
CN(/N=C\c1cc(Cl)cc(Cl)c1O)c1ccc([N+](=O)[O-])cn1,44
CC(C)N1CCc2c(sc(NC(=O)c3ccnn3C)c2-c2nc3ccccc3s2)C1,-7*
Cc1ccc(C)c(NC(=S)N(CCN(C)C)C(C)c2cccnc2)c1 (stereo not drawn),59
Cc1ccc(OCC(=O)Nc2cc(-c3ccco3)nn2-c2nc(C)c(C)c(=O)[nH]2)cc1,42
O=C(CCN1C(=O)/C(=C\c2ccccc2F)SC1=S)N1CCN(c2ccccc2)CC1,59
Cc1cc(C)c(NC(=O)C(=O)NCCN2CCN(c3ccccc3F)CC2)c(C)c1,65
COc1ccc(OC)c(S(=O)(=O)Nc2cc(Sc3ccccc3)c(O)c3ccccc23)c1,61
CC(=O)C1=CN(c2ccccc2)C=C(C(C)=O)C1c1ccccc1,19*
O=C(Nc1nc(-c2cccs2)c(C(=O)C(F)(F)F)s1)c1cc(-c2ccccc2)nc2ccccc12,19*
O=Cc1cccc2cccnc12,60
Cc1cc(NS(=O)(=O)c2ccc(NC(=O)CCN3C(=O)c4ccccc4C3=O)cc2)nc(C)n1,60
CCCC(=O)NCCc1ccc2c(c1)CCCN2CCC,62
CCOc1ccccc1C(=O)Nc1ccc2c(c1)N(CCC(C)C)C(=O)C(C)(C)CO2,56
O=S(=O)(c1ccc(-c2nc(-c3ccc(Cl)cc3)cs2)cc1)N1CCOCC1,50
Cc1ccc2c(c1)Cc1c(nc(-c3ccccc3)nc1SCC(=O)Nc1cccc(C(=O)O)c1)O2,14*
CCOc1ccc(S(=O)(=O)Nc2cc(-c3c(O)ccc4ccccc34)c(O)c3ccccc23)cc1,56
CCOC(=O)COc1ccc(-c2cc(-c3ccccc3)c3cc(Cl)ccc3n2)cc1,64
Fc1cccc(-c2nnc3ccc(=S)[nH]n23)c1,59
SMILES,RMI-FANCM inh
Cc1nc(Sc2nc3ccccc3o2)c2c3c(sc2n1)CCCC3,30*
CCOC(=O)c1c(NC(C)=O)sc(C)c1C,56
CCOC(=O)c1scc(-c2ccc(C)cc2)c1S(=O)(=O)N1CCN(c2cccc(C)c2C)CC1,64
CCOc1ncnc2ccccc12,57
COc1ccc(-c2cc(-c3ccc(C)c(C)c3)nc3sc(C(N)=O)c(N)c23)cc1,123
NNC(=O)C1C(C(=O)NN)C1c1ccccc1 (stereo not drawn),58
O=C(O)CN1C(=O)c2cccc3c(I)ccc1c23,36
COC(=O)c1ccc2nc(NC(=O)c3ccc(N(C)C)cc3)sc2c1,-15*
CC(C)(C)c1ccc(S(=O)(=O)NCc2ccco2)cc1,55
Cc1ccc(=O)n(S(=O)(=O)c2ccc(F)cc2F)n1,54
O=C(CSc1nc2c(oc3ccccc32)c(=O)n1CC1CCCO1)Nc1cccc(Cl)c1 (stereo not drawn),67
N[C@H](CO)C(=O)O,49
COc1cccc2sc(Nc3nc(C(C)(C)C)cs3)nc12,61
CSc1nc(N)nc(-c2ccncc2)n1,56
COc1cccc2cc(C(=O)Nc3nnc(-c4cc(C)nn4C)o3)oc12,67
CCOc1ccc(C(=O)Nc2nnc(-c3cccc(S(C)(=O)=O)c3)o2)cc1,64
Cc1ccc(-n2c(C)nc3ccc(NC(=O)Nc4ccc(F)c(Cl)c4)cc3c2=O)cc1,72
Oc1c(Cl)cc(Cl)cc1/C=N\NCCc1ccccn1,45
COc1ccc(-c2csc3c(=O)n(Cc4ccccc4F)cnc23)cc1,66
COc1ccc(Cl)cc1S(=O)(=O)N1CCN(c2ccc(-c3ccncc3)nn2)CC1,27*
Fc1ccc(-c2noc(-c3ccc4c(c3)CCO4)n2)cc1,59
CCC(=O)Nc1ccc(S(=O)(=O)NCCOc2ccc3c(c2)OCO3)cc1,58
CCOC(=O)N1CCc2c(sc(NC(=O)CS(=O)(=O)c3ccc(C)cc3)c2C(N)=O)C1,63
COc1ccc(S(=O)(=O)N2CCCC2CNC(=O)c2c(F)cccc2F)cc1 (stereo not drawn),55
COc1cc2cc(CNc3ccc(C)cc3)c(=O)n(CC(=O)Nc3ccc(F)cc3F)c2cc1OC,9*
SMILES,RMI-FANCM inh
Oc1c(Br)cc(Br)cc1C=Nc1ccc(-c2ccccc2)cc1,43
CC(=O)Nc1ccc(S(=O)(=O)N2CCN(c3ccccc3Cl)CC2)cc1,60
COc1ccc2oc(-c3csc(NC(=O)c4ccccc4OC)n3)cc2c1,65
CC1(C)COc2ccc(NS(=O)(=O)C3CCCCC3)cc2NC1=O,64
C=CCOC(=O)C(C#N)c1nc2ccccc2nc1N1CCN(c2ccccc2)CC1 (stereo not drawn),29*
O=c1c(-c2ccccc2)coc2cc(O)cc(O)c12,33*
COC(=O)c1sccc1N/C=C(\C#N)C(=O)c1cccc(CSc2ccc(Cl)cc2)c1,7*
